Test results published in PubChem BioAssay (EPA / NIEHS).
Where “and” joins values, the source holds several entries; their conditions need not be identical. Identical values can stand only once. Records with an inconclusive call do not appear. Some structures have more than one record in an assay (separate samples or runs), and their calls can disagree. Calls of active or inactive are those of the source. The calls were made as follows, unless noted: active = hit-call score of the fitted dose curve at least 0.9, where 1 is the maximum; inconclusive = response in the unintended direction; inactive = score below 0.9.

Legend:
[1] = target: Retinoic acid receptor alpha (Homo sapiens) (UniProt P10276); assay: ATG_DR5_RAR_CIS: Attagene CIS-FACTORIAL HepG2 Assay for human Retinoic Acid Receptor Alpha (RARE), DR5 submotif (AID 2282934; active = hit-call score of the fitted dose curve at least 0.9, where 1 is the maximum; inactive = score below 0.9); settings: HepG2 Attagene cis-factorial RARE DR5 reporter, mRNA; actives raise or lower the signal
Sequence of Retinoic acid receptor alpha (Homo sapiens) (P10276 whole entry, looked up): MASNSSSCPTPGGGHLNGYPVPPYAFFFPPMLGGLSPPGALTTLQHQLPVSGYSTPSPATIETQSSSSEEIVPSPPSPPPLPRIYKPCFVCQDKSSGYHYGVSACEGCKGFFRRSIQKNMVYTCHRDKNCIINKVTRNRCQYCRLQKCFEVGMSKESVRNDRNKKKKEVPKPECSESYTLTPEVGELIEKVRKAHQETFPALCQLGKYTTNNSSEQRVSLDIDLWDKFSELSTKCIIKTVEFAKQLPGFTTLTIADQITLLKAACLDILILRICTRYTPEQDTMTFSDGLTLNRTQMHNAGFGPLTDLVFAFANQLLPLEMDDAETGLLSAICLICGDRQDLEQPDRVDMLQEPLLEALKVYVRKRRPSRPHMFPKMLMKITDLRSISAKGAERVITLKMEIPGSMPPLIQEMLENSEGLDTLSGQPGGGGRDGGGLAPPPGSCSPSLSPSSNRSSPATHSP
Summary of the method: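 HepG2 cells transiently transfected with multiplexed reporter units under cis (DR5 RARE) promoters, so endogenous transcription factor activity is measured. After 24 h compound exposure, reporter mRNA is quantified by RT-PCR with fluorescent labelling and capillary electrophoresis; bidirectional fitting versus DMSO.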

[2] = target: Nuclear receptor subfamily 1 group I member 3 (Homo sapiens) (UniProt Q14994); assay: ATG_CAR_TRANS: Attagene TRANS-FACTORIAL HepG2 Assay for human Constitutive Androstane Receptor (CAR) (AID 2282969); settings: HepG2 Attagene TRANS-FACTORIAL CAR reporter;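 also: activators raise reporter mRNA above DMSO so AC50 marks induction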
Sequence of Nuclear receptor subfamily 1 group I member 3 (Homo sapiens) (Q14994 whole entry, looked up, the tested form may be a part): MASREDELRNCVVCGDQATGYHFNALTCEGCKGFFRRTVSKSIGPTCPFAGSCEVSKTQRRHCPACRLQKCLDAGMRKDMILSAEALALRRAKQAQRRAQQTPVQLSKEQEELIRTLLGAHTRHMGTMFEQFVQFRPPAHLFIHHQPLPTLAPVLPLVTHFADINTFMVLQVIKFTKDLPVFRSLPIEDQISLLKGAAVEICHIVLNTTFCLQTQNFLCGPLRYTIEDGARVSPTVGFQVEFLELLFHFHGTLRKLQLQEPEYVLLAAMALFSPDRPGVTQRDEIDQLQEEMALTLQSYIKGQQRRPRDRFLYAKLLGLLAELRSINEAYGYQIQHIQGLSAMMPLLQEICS
Summary of the method: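 Steps: transient transfection of HepG2 with multiple GAL4-UAS reporter units; 24 h compound incubation; RNA isolation, RT-PCR, 6-FAM primer extension, HpaI digest; capillary electrophoresis. Gain-of-signal relative to DMSO negative control.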

[3] = ATG_M_19_TRANS: Attagene TRANS-FACTORIAL HepG2 Assay for M19 Transcription Factor (Internal Marker) (AID 2282974); settings: HepG2 Attagene TRANS-FACTORIAL M19 internal marker reporter
Summary of the method: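 Multiplexed TRANS format: HepG2 liver cells bearing transient GAL4-UAS reporter units, chemical treatment 24 h, reporter transcripts quantified by RT-PCR plus capillary electrophoresis. DMSO defines baseline.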

[4] = target: Oxysterols receptor LXR-beta (Homo sapiens) (UniProt P55055); assay: ATG_LXRb_TRANS: Attagene TRANS-FACTORIAL HepG2 Assay for human Liver X Receptor beta (LXRb) (AID 2282981); settings: HepG2 Attagene TRANS GAL4-LXRb reporter, mRNA
Sequence of Oxysterols receptor LXR-beta (Homo sapiens) (P55055 whole entry, looked up, the tested form may be a part): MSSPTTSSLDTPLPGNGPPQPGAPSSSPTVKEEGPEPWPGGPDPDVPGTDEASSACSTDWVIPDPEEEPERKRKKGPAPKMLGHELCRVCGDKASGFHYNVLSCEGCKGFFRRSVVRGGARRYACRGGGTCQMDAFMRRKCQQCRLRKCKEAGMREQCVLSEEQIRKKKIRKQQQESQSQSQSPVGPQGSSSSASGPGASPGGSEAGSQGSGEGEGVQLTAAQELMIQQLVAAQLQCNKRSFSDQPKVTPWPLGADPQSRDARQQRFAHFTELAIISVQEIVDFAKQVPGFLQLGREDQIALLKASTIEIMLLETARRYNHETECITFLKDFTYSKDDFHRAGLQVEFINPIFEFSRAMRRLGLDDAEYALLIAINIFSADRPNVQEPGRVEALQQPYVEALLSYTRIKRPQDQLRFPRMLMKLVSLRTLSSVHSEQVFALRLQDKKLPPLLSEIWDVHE
Summary of the method: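 Liver-derived HepG2 cells transfected with Gal4-responsive reporters were dosed for 24 h. Activation was scored as rise in reporter mRNA, by RT-PCR and capillary electrophoresis, above DMSO baseline.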

[5] = target: Nuclear receptor subfamily 4 group A member 2 (Homo sapiens) (UniProt P43354); assay: ATG_NURR1_TRANS: Attagene TRANS-FACTORIAL HepG2 Assay for human Nuclear Receptor Related Protein 1 (NURR1) (AID 2282985); settings: HepG2 Attagene TRANS reporter, mRNA readout
Sequence of Nuclear receptor subfamily 4 group A member 2 (Homo sapiens) (P43354 whole entry, looked up, the tested form may be a part): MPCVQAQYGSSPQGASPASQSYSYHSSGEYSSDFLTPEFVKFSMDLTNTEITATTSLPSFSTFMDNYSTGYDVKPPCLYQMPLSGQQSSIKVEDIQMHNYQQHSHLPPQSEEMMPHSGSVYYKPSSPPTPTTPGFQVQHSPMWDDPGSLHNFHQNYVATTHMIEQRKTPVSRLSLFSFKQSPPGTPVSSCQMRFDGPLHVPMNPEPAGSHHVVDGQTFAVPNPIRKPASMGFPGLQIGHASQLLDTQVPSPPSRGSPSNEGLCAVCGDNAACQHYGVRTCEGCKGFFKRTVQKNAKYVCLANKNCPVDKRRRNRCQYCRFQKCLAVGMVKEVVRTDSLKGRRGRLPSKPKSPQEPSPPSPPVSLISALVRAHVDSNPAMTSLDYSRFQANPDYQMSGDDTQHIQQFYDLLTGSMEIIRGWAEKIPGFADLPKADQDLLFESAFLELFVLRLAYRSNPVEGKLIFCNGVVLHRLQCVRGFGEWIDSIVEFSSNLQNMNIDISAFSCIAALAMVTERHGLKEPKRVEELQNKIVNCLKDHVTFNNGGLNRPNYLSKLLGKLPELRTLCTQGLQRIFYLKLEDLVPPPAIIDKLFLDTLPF
Summary of the method: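 Chimeric NR-Gal4 proteins were expressed in human HepG2 cells bearing GAL4-UAS reporter units, and induced reporter mRNA was quantified 24 h post-dosing by RT-PCR and capillary electrophoresis.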

[6] = target: human Peroxisome Proliferator-activated Receptor delta (PPARd), PPARD (gene 5467) (UniProt Q03181); assay: ATG_PPARd_TRANS: Attagene TRANS-FACTORIAL HepG2 Assay for human Peroxisome Proliferator-activated Receptor delta (PPARd) (AID 2283002)
Sequence of human Peroxisome Proliferator-activated Receptor delta (PPARd), PPARD (gene 5467) (Q03181 whole entry, looked up, the tested form may be a part): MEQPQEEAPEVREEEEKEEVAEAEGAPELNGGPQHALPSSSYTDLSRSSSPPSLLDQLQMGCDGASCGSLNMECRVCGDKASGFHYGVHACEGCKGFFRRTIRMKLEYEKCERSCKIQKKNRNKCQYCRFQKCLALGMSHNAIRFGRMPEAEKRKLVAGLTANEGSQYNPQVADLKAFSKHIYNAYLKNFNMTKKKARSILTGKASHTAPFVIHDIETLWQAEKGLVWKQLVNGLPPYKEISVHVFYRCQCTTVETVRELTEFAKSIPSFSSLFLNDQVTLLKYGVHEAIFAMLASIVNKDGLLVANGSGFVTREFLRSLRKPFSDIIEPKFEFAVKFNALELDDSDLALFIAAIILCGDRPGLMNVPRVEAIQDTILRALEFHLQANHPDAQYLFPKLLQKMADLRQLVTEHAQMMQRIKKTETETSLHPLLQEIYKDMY
Summary of the method: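 HepG2 cells transiently transfected with multiplexed GAL4-UAS reporter units and exogenous chimeric NR-Gal4 proteins; 24 h compound exposure. Reporter mRNA measured by RT-PCR, 6-FAM labelling, HpaI digestion and capillary electrophoresis; gain of signal versus DMSO.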

[7] = target: human RAR-related Orphan Receptor beta (RORb), RORB (gene 6096) (UniProt Q92753); assay: ATG_RORb_TRANS: Attagene TRANS-FACTORIAL HepG2 Assay for human RAR-related Orphan Receptor beta (RORb) (AID 2283010)
Summary of the method: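 Multiplexed transcription-factor reporter assay: HepG2 cells transiently carrying NR-Gal4/GAL4-UAS constructs, 24 h treatment, mRNA quantified by RT-PCR plus capillary electrophoresis fluorescence; activity scored as induction over DMSO.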

[8] = target: human RAR-related Orphan Receptor gamma (RORg), RORC (gene 6097) (UniProt P51449); assay: ATG_RORg_TRANS: Attagene TRANS-FACTORIAL HepG2 Assay for human RAR-related Orphan Receptor gamma (RORg) (AID 2283011);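 as to AC50: potency for induction of reporter transcripts above DMSO so activators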
Sequence of human RAR-related Orphan Receptor gamma (RORg), RORC (gene 6097) (P51449 whole entry, looked up, the tested form may be a part): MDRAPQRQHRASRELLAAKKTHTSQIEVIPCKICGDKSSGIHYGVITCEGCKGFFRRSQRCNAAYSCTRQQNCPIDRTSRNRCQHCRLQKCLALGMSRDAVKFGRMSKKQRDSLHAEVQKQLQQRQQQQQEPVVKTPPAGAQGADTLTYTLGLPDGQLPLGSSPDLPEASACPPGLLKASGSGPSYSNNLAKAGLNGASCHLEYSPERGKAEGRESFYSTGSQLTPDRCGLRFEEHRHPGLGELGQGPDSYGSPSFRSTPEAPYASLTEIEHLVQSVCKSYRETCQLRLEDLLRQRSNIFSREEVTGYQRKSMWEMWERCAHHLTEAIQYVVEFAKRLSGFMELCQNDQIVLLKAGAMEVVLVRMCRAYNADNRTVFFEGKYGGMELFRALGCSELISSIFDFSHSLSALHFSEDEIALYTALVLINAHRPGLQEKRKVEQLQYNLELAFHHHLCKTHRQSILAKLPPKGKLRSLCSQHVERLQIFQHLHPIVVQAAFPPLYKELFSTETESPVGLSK
Summary of the method: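 Reporter transcripts from a transfected RORg-GAL4 chimera in HepG2 cells were quantified 24 h after dosing by RT-PCR, 6-FAM labelling, HpaI digestion and capillary electrophoresis; increases over DMSO baseline were fitted.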

[9] = target: human Retinoid X Receptor beta (RXRb), RXRB (gene 6257) (UniProt P28702); assay: ATG_RXRb_TRANS: Attagene TRANS-FACTORIAL HepG2 Assay for human Retinoid X Receptor beta (RXRb) (AID 2283013)
Sequence of human Retinoid X Receptor beta (RXRb), RXRB (gene 6257) (P28702 whole entry, looked up, the tested form may be a part): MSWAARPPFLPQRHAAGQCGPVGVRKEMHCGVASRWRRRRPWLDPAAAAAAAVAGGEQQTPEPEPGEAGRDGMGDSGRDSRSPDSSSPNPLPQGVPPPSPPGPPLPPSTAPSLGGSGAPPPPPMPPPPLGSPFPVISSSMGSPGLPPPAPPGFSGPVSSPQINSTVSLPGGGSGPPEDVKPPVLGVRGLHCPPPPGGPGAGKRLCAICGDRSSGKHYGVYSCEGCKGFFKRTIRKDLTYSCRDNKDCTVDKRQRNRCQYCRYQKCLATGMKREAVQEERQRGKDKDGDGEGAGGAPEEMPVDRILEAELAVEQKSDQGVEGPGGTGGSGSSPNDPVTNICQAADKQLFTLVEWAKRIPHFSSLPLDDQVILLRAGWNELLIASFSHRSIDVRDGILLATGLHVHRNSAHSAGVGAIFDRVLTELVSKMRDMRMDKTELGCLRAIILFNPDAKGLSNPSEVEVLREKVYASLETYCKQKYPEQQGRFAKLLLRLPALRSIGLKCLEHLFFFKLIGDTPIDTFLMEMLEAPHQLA
Summary of the method: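 After a 24 h incubation with test chemical, transfected HepG2 cells carrying NR-Gal4 fusions and GAL4-UAS reporter transcription units yield RNA whose reporter cDNA is FAM-labelled, HpaI-cut and sized by capillary electrophoresis; increases over DMSO are scored.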

[10] = target: human Vitamin D Receptor (VDR), VDR (gene 7421) (UniProt P11473); assay: ATG_VDR_TRANS: Attagene TRANS-FACTORIAL HepG2 Assay for human Vitamin D Receptor (VDR) (AID 2283022)
Sequence of human Vitamin D Receptor (VDR), VDR (gene 7421) (P11473 whole entry, looked up, the tested form may be a part): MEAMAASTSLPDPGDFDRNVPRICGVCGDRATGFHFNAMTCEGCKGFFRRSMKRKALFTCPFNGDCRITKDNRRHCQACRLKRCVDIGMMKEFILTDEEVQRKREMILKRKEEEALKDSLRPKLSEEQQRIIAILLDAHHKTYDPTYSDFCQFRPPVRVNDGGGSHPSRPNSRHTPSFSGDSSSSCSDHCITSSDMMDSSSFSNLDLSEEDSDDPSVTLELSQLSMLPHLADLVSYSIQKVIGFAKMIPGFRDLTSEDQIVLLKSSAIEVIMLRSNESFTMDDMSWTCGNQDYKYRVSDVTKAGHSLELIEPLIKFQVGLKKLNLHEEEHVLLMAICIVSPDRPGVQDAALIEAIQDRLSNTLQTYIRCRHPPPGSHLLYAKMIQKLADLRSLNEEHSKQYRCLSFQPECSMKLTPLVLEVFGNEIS
Summary of the method: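 Transactivation by an exogenous VDR-Gal4 chimera in transiently transfected HepG2 cells was measured as reporter transcript level 24 hours after chemical treatment. RT-PCR products were analysed by capillary electrophoresis and fitted in the positive direction relative to DMSO.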

[11] = TOX21_p53_BLA_p3_viability: Viability Assessment in the Tox21 HCT-116 p53 Agonism Beta-lactamase Assay, Phase 3 (AID 2283593);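 also: cells exposed to compound for 16 h before reading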
Summary of the method: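 HCT-116 cells (4000/well) rested 5 h at 37C, then got DMSO compounds by pin tool (217-fold dilution) for 16 h at 37C, 5% CO2. After the bla read, CellTiter-Glo was added and luminescence read at 30 min, room temperature.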

[12] = target: Cellular tumor antigen p53 (Homo sapiens) (UniProt P04637); assay: TOX21_p53_BLA_p3_ratio: Tox21 HCT-116 p53 Agonism Beta-lactamase Assay, Ratio, Phase 3 (AID 2283596)
Sequence of Cellular tumor antigen p53 (Homo sapiens) (P04637 whole entry, looked up): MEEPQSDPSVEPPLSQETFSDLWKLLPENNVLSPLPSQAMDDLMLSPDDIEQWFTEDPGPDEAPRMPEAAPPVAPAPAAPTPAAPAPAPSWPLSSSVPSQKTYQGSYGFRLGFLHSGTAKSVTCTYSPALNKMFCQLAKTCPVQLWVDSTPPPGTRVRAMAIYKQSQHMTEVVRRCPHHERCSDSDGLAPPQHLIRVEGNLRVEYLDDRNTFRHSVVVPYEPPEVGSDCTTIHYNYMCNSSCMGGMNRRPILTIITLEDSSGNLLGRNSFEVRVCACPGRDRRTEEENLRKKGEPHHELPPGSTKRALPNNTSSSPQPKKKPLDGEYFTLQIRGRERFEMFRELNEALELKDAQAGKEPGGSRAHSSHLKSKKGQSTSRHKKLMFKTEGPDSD
Summary of the method: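 Cells were seeded at 4000/well, rested 5 h at 37C, then dosed with DMSO compound solutions (217-fold dilution) for 16 h. CCF4-AM substrate was loaded for 2 h at room temperature, and the 460/530 nm emission ratio was fitted for gain of signal versus DMSO.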

[13] = TOX21_p53_BLA_p4_viability: Viability Assessment in the Tox21 HCT-116 p53 Agonism Beta-lactamase Assay, Phase 4 (AID 2283597);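 also: hits lower the luminescence signal meaning cytotoxicity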
Summary of the method: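 Cytotoxicity as reduced cellular ATP (CellTiter-Glo luminescence, 30 min room temperature), measured in the same wells following the CCF4 FRET p53 reading. Human HCT-116 cells received compounds in DMSO (217-fold dilution) for 16 h.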

[14] = target: Bile acid receptor (Homo sapiens) (UniProt Q96RI1); assay: ATG_IR1_CIS: Attagene CIS-FACTORIAL HepG2 Assay for human Nuclear Receptor Subfamily 1 Group H Member 4 (NR1H4), IR1 submotif (AID 2282946; active = hit-call score of the fitted dose curve at least 0.9, where 1 is the maximum; inactive = score below 0.9); settings: IR1 reporter transcription, actives raise or lower the signal
Sequence of Bile acid receptor (Homo sapiens) (Q96RI1 whole entry, looked up): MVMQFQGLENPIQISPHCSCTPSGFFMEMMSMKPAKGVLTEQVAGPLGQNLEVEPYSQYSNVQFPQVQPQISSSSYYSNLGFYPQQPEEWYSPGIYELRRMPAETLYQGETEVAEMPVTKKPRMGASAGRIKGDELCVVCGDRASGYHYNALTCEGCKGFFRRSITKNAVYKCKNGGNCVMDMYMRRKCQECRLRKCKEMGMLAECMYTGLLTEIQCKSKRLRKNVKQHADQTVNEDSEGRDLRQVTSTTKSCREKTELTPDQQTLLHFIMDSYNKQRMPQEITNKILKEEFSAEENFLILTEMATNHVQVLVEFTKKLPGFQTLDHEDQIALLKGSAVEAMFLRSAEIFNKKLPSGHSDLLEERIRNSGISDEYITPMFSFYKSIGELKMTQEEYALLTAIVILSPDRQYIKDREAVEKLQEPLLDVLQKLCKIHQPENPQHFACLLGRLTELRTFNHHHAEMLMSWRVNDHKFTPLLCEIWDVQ
Summary of the method: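 Readout: reporter transcript levels by RT-PCR with fluorescent capillary electrophoresis, from HepG2 cells transiently transfected with multiplexed cis-regulated reporters and dosed 24 h. Gain- or loss-of-signal fitted versus DMSO negative control.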

[15] = ATG_GAL4_TRANS: Attagene TRANS-FACTORIAL HepG2 Assay for GAL4 (Internal Marker) (AID 2282976); settings: HepG2 Attagene TRANS GAL4 internal marker reporter
Summary of the method: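 In transfected human HepG2 liver cells dosed 24 h, GAL4 reporter mRNA serves as a baseline marker. Detection by RT-PCR with fluorescent capillary electrophoresis, activity fitted upward relative to DMSO.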

[16] = target: human Peroxisome Proliferator-activated Receptor alpha (PPARa), PPARA (gene 5465) (UniProt Q07869); assay: ATG_PPARa_TRANS: Attagene TRANS-FACTORIAL HepG2 Assay for human Peroxisome Proliferator-activated Receptor alpha (PPARa) (AID 2283001)
Summary of the method: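 Exposure: 24 h, transiently transfected HepG2 cells. Endpoint: GAL4-UAS reporter mRNA, RT-PCR with capillary electrophoresis fluorescence. Baseline: DMSO; increases fitted.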

[17] = TOX21_p53_BLA_p2_viability: Viability Assessment in the Tox21 HCT-116 p53 Agonism Beta-lactamase Assay, Phase 2 (AID 2283591);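 also: compound exposure lasted 16 h at 37 °C; actives lower the ATP signal meaning cytotoxicity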
Summary of the method: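 HCT-116 p53-bla cells (4000/well) rested 5 h at 37C, then received compounds in DMSO (217-fold dilution) for 16 h at 37C, 5% CO2. After the CCF4 read, CellTiter-Glo was added; ATP luminescence was read after 30 min at room temperature.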

[18] = TOX21_p53_BLA_p5_viability: Viability Assessment in the Tox21 HCT-116 p53 Agonism Beta-lactamase Assay, Phase 5 (AID 2283600)
Summary of the method: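 Viability came from CellTiter-Glo ATP luminescence, read after 30 min at room temperature. Before this, HCT-116 p53-bla cells (4000/well) had 16 hours of compound exposure at 37C, with DMSO stocks diluted 217-fold on transfer.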

[19] = ATG_ERE_CIS: Attagene CIS-FACTORIAL HepG2 Assay for Estrogen Response Element (ERE) (AID 2282940; active = hit-call score of the fitted dose curve at least 0.9, where 1 is the maximum; inactive = score below 0.9); settings: HepG2 ERE cis-reporter, Attagene RNA transcript; actives raise or lower the signal
Summary of the method: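 After a 24 h chemical treatment, RNA from reporter-transfected HepG2 cells is reverse-transcribed, PCR-amplified and fluorescently labelled. Fragments separated by capillary electrophoresis give reporter signal; DMSO serves as negative control.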

[20] = ATG_PPRE_CIS: Attagene CIS-FACTORIAL HepG2 Assay for human Peroxisome Proliferator-activated Response Element (PPRE) (AID 2282958; active = hit-call score of the fitted dose curve at least 0.9, where 1 is the maximum; inactive = score below 0.9); settings: HepG2 PPRE cis-element reporter, Attagene transcription factor profiling; actives raise or lower the signal
Summary of the method: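 DMSO served as negative control and baseline for bidirectional curve fitting. Signal came from PPRE-regulated reporter mRNA in HepG2 cells, measured 24 h post-dosing by RT-PCR, 6-FAM primer extension and capillary electrophoresis.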

Measured: AC50

CC=Cc1ccc2c(c1)OCO2
not listed: [14] | [15] | [16] | [17] | [18] | [19] | [20]
inactive: all other assays above

[N-]=[N+]=CC(=O)OC[C@H](N)C(=O)O
not listed: [2] | [3] | [8] | [9] | [19] | [20]
inactive: all other assays above

C=CC(=O)OCCO
inactive: [5] | [16] | [6] | [7] | [10] | [11] | [12] | [18]

ClCC(Cl)Cl
inactive: [19] | [20] | [2] | [15] | [16] | [8] | [9] | [10] | [17] | [11] | [18]

CC(C)(C)C(=O)CCl
active: [5] 135 µM | [8] 134 µM
not listed: [1] | [2] | [4] | [10] | [14] | [15]
inactive: all other assays above

c1cc(OCC2CO2)ccc1Cc1ccc(OCC2CO2)cc1 (stereo not drawn)
inactive: [1] | [19] | [3] | [4] | [5] | [8] | [9] | [10] | [17] | [11] | [18]
active: [14] 37.4 µM | [20] 51.5 µM | [11] 87.4 µM | [12] 75.1 µM and 79.5 µM

O=C1C(Cl)=C(Cl)C(=O)C(Cl)=C1Cl
active: [14] 72.4 µM | [17] 58.9 µM | [11] 21.6 µM and 44.2 µM | [13] 73.4 µM and 73.7 µM | [18] 57.6 µM and 56.4 µM
inactive: [1] | [19] | [20] | [2] | [4] | [5] | [16] | [6] | [8] | [9] | [10] | [17]

CC(O)CN(CC(C)O)CC(C)O (stereo not drawn)
not listed: [5] | [6] | [9] | [10] | [11] | [15] | [19] | [20]
inactive: all other assays above

CC1CCC(=O)O1 (stereo not drawn)
inactive: [3] | [5] | [7] | [8] | [12]

C=C(Cl)CCl
not listed: [2] | [5] | [6] | [11] | [14] | [17] | [18]
inactive: all other assays above

CCC1CCC(=O)O1 (stereo not drawn)
inactive: [1] | [16] | [6] | [8] | [9] | [10]

O=C(O)C(Br)Br
inactive: [19] | [14] | [3] | [15] | [8] | [11] | [12] | [13] | [18]

CCCCNP(N)(N)=S
not listed: [1] | [2] | [7] | [8] | [9] | [10] | [15] | [16]
inactive: all other assays above

COc1cc(OC)c(OC)cc1C=O
active: [19] 27.6 µM
inactive: [3] | [15] | [5] | [9] | [10] | [17] | [11] | [12] | [13] | [18]

CC(=O)c1cc2c(cc1C)C(C)(C)C(C)CC2(C)C (stereo not drawn)
active: [14] 179 µM | [9] 5.85 µM
inactive: [20] | [3] | [15] | [4] | [6] | [10] | [17] | [12] | [18]

C=C(Cl)Cl
not listed: [3] | [7] | [9] | [10] | [11] | [12] | [14] | [16]
inactive: all other assays above
